Results filed as inconclusive are left out. The source made the active and inactive calls. Unless noted, calls come from the whole dose curve; as a rule, active = well fitted curve in the direction sought with a large enough effect in the repeat runs; inconclusive = weak or mixed curves; inactive = no such curve, though single readings can be large; an effect the other way counts as inactive or inconclusive.

Test [1] addresses Aryl hydrocarbon receptor (Homo sapiens) (UniProt P35869). Nature of the test: qHTS assay to identify small molecule that activate the aryl hydrocarbon receptor (AhR) signaling pathway (AID 743085).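 Note: HG2L7.5c1 human HepG2 liver cells with stably integrated DRE-driven firefly reporter; series mostly up to about 70 µM; nearly all actives have a fitted effect of over 15% in size.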 An outline of the steps: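 A multiplexed format paired cell viability (CellTiter-Fluor fluorescence) with AhR-dependent luciferase output (ONE-Glo luminescence) in the same wells of HepG2 DRE-luc cells after 24 h compound exposure at 37C.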

A short description of test [2]: qHTS assay to identify small molecule that activate the aryl hydrocarbon receptor (AhR) signaling pathway - cell viability counter screen (AID 743086).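 Note: HepG2 liver cells carrying the AhR DRE luciferase reporter; series mostly up to about 70 µM; nearly all actives have a fitted effect of over 45% in size.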 An outline of the steps:
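HepG2-AhR-luc (HG2L7.5c1) cells, 4000/well, were preincubated 5 h at 37C, exposed to compound in qHTS format for 24 hr at 37C, then given CellTiter-Fluor for 30 min; viability was read as fluorescence in the reporter wells.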

For test [3], the target named is Peroxisome proliferator-activated receptor gamma (Homo sapiens) (UniProt P37231). In words: qHTS assay to identify small molecule agonists of the peroxisome proliferator-activated receptor gamma (PPARg) signaling pathway (AID 743094; active = well fitted activation curve with a large enough effect in the signal ratio in the repeat runs, not every such curve was filed as active; the % refers to the signal ratio). An outline of the steps: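 Stably transfected HEK293H cells (GeneBLAzer PPARg UAS-bla) were incubated with test substances for 17 h at 37C after a 5 h pre-incubation; beta-lactamase activity was then detected by FRET substrate fluorescence.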
For orientation: In qHTS, concentration-response curves come from the screen itself.

Test [4] is described as follows: qHTS assay to identify small molecule antagonists of the peroxisome proliferator-activated receptor gamma (PPARg) signaling pathway - cell viability counter screen (AID 743194). Note: nearly all actives have a fitted effect of over 55% in size. Note: potency is the fitted concentration of half-maximal effect. An outline of the steps: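 PPARg-UAS-bla HEK293H cells were plated, rested 5 h at 37 C, then treated with compounds plus rosiglitazone (50 nM final) for 17 h at 37 C; viability was then read by CellTiter-Glo luminescence after 30 min at room temperature.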

Test [5] in a line: qHTS assay for small molecule agonists of the antioxidant response element (ARE) signaling pathway (AID 743202; active = well fitted activation curve with a large enough effect in the signal ratio in the repeat runs, not every such curve was filed as active; the % refers to the signal ratio; note: potency is the fitted concentration of half-maximal effect). An outline of the steps:
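Compounds delivered in DMSO to ARE-bla HepG2 cells (2,000 cells/well, pre-incubated 5 h) and left 16 h at 37 C. LiveBLAzer B/G FRET substrate then added for 2 h at RT before fluorescence reading.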

Test [6] can be described thus: qHTS assay for small molecule agonists of the antioxidant response element (ARE) signaling pathway - cell viability counter screen (AID 743203; calls by dose curve; note: nearly all actives have a fitted effect of over 55% in size; note: potency is the fitted concentration of half-maximal effect). The procedure, abridged:
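Cells (ARE-bla HepG2, 2,000/well) receive DMSO-dissolved compounds after a 5 hrs rest. Plates incubate 16 hrs at 37C/5% CO2. CellTiter-Glo luminescence is then recorded after 30 min at room temperature.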

Test [7] can be described thus: qHTS assay for small molecule activators of the heat shock response signaling pathway (AID 743210; active = well fitted activation curve with a large enough effect in the signal ratio in the repeat runs, with a control signal flat, not every such curve was filed as active; the % refers to the signal ratio; note: series mostly up to about 63 µM). An outline of the steps: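 Reporter gene assay: HeLa cells stably bearing an HSE-bla construct, compound treatment 5 h at 37 C, LiveBLAzer substrate 2.5 h at RT, fluorescence intensity.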
Test [8] can be described thus: qHTS assay to identify small molecule agonists of the peroxisome proliferator-activated receptor delta (PPARd) signaling pathway - cell viability counter screen (AID 743211). Note: nearly all actives have a fitted effect of over 55% in size. Note: potency is the fitted concentration of half-maximal effect. An outline of the steps:
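Tox21 library compounds, delivered in DMSO, were incubated 17 h with PPARd-bla HEK293H cells; cytotoxicity was taken from CellTiter-Glo luminescence read 30 min after reagent addition.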

Test [9] can be described thus: qHTS assay to identify small molecule antagonists of the peroxisome proliferator-activated receptor delta (PPARd) signaling pathway - cell viability counter screen (AID 743213). Note: nearly all actives have a fitted effect of over 50% in size. An outline of the steps: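 HEK293H PPARd UAS-bla cells, 5 h pre-incubation, compound + L165041 300 nM final, 17 h 37 C; B/G FRET substrate 2 h RT; then CellTiter-Glo 30 min RT, luminescence.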

The nature of test [10]: qHTS assay to identify small molecule agonists of the farnesoid-X-receptor (FXR) signaling pathway - cell viability counter screen (AID 743218). Note: nearly all actives have a fitted effect of over 45% in size. Note: potency is the fitted concentration of half-maximal effect. The procedure, abridged:
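In GeneBLAzer FXR-UAS-bla HEK 293T cells, compounds act for 16 h at 37 C. Cell viability is then scored in the reporter wells by CellTiter-Glo, 30 min at RT, luminescence.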

Test [11] in a line: qHTS assay to identify small molecule antagonists of the farnesoid-X-receptor (FXR) signaling pathway - cell viability counter screen (AID 743221; active = well fitted cell-killing curve with a large enough effect in the repeat runs, not every such curve was filed as active; note: nearly all actives have a fitted effect of over 50% in size). An outline of the steps: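 Cytotoxicity is taken from ATP luminescence (CellTiter-Glo, 30 min, room temperature) in FXR-bla HEK 293T cells previously incubated 16 h at 37 C with compound and chenodeoxycholic acid at 50 uM final.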

The nature of test [12]: qHTS assay to identify small molecule agonists of the vitamin D receptor (VDR) signaling pathway - cell viability counter screen (AID 743224). Note: series mostly up to about 63 µM; nearly all actives have a fitted effect of over 50% in size. An outline of the steps:
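VDR-bla cell line, quantitative HTS format; 16 h compound incubation (37C, 5% CO2); ATP-based CellTiter-Glo luminescence measured in the reporter assay wells.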

Test [13] can be described thus: qHTS assay for small molecule activators of the heat shock response signaling pathway - cell viability counter screen (AID 743209). Note: nearly all actives have a fitted effect of over 50% in size. An outline of the steps: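 Quantitative HTS format, Tox21 10K library. HeLa cells carrying an HSE-driven beta-lactamase reporter were treated 5 h at 37 C, then assessed for viability by CellTiter-Glo luminescence.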
Test [14] has as its target Peroxisome proliferator-activated receptor delta (Homo sapiens) (UniProt Q03181). In words: qHTS assay to identify small molecule agonists of the peroxisome proliferator-activated receptor delta (PPARd) signaling pathway (AID 743212; calls by dose curve). The procedure, abridged:
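A PPARd-bla HEK293H line with beta-lactamase under an Upstream Activator Sequence is treated with compounds at 37 C. Substrate loading for 2 h at room temperature precedes the fluorescence measurement.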

Test [15] shares this target. In words: qHTS assay to identify small molecule antagonists of the peroxisome proliferator-activated receptor delta (PPARd) signaling pathway (AID 743215; active = well fitted inhibition curve with a large enough effect in the signal ratio in the repeat runs, not every such curve was filed as active; the % refers to the signal ratio;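 note: cells stimulated with agonist L165041 at 300 nM final during compound exposure; series mostly up to about 62 µM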). The procedure, abridged:
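Antagonist-mode beta-lactamase reporter screen: HEK293H cells with UAS-bla under PPARd control, stimulated by 300 nM L165041 (final) alongside test compound for 17 h at 37 C, then FRET fluorescence after 2 h substrate incubation.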

In test [16] the target is Bile acid receptor (Homo sapiens) (UniProt Q96RI1). In words: qHTS assay to identify small molecule antagonists of the farnesoid-X-receptor (FXR) signaling pathway (AID 743217; active = well fitted inhibition curve with a large enough effect in the signal ratio in the repeat runs, not every such curve was filed as active; the % refers to the signal ratio). An outline of the steps:
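Beta-lactamase reporter under UAS control in HEK 293T cells; compound exposure 16 h at 37 °C in the presence of chenodeoxycholic acid (50 uM final); signal from B/G FRET substrate after 2 h at room temperature.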

Test [17] has the same target. Nature of the test: qHTS assay to identify small molecule agonists of the farnesoid-X-receptor (FXR) signaling pathway (AID 743220; active = well fitted activation curve with a large enough effect in the signal ratio in the repeat runs, not every such curve was filed as active; the % refers to the signal ratio). The procedure, abridged: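 Beta-lactamase reporter under UAS control in GeneBLAzer FXR HEK 293T cells (5000/well) measured with LiveBLAzer FRET substrate after 2 h at room temperature. Compound exposure lasted 16 h at 37C.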
Test [18] deals with Vitamin D3 receptor (Homo sapiens) (UniProt P11473). Nature of the test: qHTS assay to identify small molecule agonists of the vitamin D receptor (VDR) signaling pathway (AID 743222; calls by dose curve). The procedure, abridged: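 Agonist activity measured in VDR-bla reporter cells. Exposure 16 h, 37C, 5% CO2; detection by B/G FRET substrate, 2 h RT.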
Test [19] shares this target. In words: qHTS assay to identify small molecule antagonists of the vitamin D receptor (VDR) signaling pathway (AID 743223; active = well fitted inhibition curve with a large enough effect in the signal ratio in the repeat runs, not every such curve was filed as active; the % refers to the signal ratio). The procedure, abridged: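 Quantitative HTS in VDR-bla reporter cells stimulated with 1alpha,25-dihydroxyvitamin D3, 3 nM final. Compound exposure 16 h, 37C, 5% CO2. Read-out: beta-lactamase FRET substrate fluorescence, 2 h RT.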
The target in test [20] is Peroxisome proliferator-activated receptor gamma (Homo sapiens) (UniProt P37231). Nature of the test: qHTS assay to identify small molecule antagonists of the peroxisome proliferator-activated receptor gamma (PPARg) signaling pathway (AID 743191; calls by dose curve; note: series mostly up to about 63 µM; nearly all actives have a fitted effect of over 30% in size). The procedure, abridged:
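GeneBLAzer PPARg UAS-bla HEK293H cells carrying a UAS-driven beta-lactamase reporter were plated at 3000 cells/well, preincubated 5 h at 37C, then given compound for 17 h at 37C; LiveBLAzer B/G FRET substrate was read after 1 h at room temperature.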

Aryl hydrocarbon receptor (Homo sapiens), sequence (P35869 whole entry, looked up): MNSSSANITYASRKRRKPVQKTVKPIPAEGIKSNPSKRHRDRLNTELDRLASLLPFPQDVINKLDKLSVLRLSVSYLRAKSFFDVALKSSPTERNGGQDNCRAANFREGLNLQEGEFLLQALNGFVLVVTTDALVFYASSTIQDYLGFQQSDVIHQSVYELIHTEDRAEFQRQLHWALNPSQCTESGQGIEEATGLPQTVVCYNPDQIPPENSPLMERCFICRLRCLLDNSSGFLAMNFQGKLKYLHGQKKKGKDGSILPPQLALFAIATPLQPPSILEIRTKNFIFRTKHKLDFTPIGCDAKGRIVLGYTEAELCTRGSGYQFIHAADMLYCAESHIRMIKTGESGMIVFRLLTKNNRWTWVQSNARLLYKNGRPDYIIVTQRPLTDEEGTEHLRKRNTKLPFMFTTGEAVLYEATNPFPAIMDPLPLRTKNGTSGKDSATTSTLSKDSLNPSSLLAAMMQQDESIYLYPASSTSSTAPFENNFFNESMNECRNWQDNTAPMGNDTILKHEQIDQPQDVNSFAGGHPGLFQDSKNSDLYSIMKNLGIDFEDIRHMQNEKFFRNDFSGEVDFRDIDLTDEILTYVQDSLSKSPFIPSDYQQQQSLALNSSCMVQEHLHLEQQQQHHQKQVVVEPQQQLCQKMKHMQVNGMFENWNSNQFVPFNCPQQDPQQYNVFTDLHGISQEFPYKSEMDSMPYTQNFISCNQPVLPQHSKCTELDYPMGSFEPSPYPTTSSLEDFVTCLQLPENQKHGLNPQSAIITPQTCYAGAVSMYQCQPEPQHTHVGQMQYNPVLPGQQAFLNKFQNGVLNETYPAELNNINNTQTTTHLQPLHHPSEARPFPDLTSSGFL
Vitamin D3 receptor (Homo sapiens), sequence (P11473 whole entry, looked up): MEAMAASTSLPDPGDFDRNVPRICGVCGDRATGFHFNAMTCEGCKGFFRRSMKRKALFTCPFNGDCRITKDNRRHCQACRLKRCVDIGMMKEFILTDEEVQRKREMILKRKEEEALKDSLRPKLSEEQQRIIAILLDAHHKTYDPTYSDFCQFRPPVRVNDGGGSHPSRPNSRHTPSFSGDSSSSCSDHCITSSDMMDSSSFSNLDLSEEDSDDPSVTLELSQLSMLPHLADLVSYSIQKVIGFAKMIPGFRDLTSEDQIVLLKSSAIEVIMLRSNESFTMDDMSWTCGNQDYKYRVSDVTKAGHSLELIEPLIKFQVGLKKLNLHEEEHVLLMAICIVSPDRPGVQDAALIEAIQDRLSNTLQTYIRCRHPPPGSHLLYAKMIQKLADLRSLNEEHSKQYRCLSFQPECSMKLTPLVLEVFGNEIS
Bile acid receptor (Homo sapiens), sequence (Q96RI1 whole entry, looked up): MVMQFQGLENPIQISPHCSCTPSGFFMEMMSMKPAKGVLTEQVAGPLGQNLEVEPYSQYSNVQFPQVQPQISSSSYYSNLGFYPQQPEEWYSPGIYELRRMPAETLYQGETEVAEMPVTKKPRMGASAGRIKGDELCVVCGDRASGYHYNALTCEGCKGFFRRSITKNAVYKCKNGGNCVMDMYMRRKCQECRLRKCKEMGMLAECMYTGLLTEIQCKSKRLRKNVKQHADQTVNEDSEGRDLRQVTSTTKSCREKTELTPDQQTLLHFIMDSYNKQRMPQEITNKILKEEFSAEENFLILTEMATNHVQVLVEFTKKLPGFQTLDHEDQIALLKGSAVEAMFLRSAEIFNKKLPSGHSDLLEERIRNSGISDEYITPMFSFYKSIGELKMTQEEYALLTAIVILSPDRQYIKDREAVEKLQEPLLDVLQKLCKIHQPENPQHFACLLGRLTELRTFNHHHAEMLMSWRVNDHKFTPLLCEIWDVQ
Peroxisome proliferator-activated receptor delta (Homo sapiens), sequence (Q03181 whole entry, looked up): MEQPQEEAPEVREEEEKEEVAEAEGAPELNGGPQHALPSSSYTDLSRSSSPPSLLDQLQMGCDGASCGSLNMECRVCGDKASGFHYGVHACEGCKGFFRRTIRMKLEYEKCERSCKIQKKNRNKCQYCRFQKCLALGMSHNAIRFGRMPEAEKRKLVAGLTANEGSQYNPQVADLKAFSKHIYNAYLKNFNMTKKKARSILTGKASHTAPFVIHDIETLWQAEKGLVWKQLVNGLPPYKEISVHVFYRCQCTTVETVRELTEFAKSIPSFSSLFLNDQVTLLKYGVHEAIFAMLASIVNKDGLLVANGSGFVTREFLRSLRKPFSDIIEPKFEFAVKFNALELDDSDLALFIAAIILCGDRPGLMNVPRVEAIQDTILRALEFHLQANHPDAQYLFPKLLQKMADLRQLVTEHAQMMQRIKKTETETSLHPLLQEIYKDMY
Peroxisome proliferator-activated receptor gamma (Homo sapiens), sequence (P37231 whole entry, looked up): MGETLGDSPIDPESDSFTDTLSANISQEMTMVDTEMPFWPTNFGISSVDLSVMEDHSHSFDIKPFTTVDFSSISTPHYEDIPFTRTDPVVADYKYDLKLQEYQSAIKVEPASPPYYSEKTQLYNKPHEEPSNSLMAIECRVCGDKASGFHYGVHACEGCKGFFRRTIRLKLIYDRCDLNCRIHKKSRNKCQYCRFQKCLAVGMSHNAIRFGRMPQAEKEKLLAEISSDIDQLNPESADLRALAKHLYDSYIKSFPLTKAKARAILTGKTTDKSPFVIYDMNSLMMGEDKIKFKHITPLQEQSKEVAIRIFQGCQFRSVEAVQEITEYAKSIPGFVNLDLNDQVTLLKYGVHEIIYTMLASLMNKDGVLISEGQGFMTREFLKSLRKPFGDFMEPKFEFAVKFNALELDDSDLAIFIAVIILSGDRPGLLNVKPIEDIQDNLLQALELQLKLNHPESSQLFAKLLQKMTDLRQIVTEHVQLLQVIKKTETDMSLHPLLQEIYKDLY

In the case of `CC1(C)[C@@H](OC(=O)CCC(=O)O)CC[C@]2(C)[C@H]3C(=O)C=C4[C@@H]5C[C@@](C)(C(=O)O)CC[C@]5(C)CC[C@@]4(C)[C@]3(C)CC[C@@H]12`, the Potency entry in test [1], in [2], in [3], in test [4], in test [6] and in [7] was “inactive” throughout. In addition, the Potency result in [8], in [9], in test [10], in test [11] and in test [12] was “inactive” each time. In test [5], the Potency was 26.6 µM (active).

For `C=C1C[C@@]23CC[C@H]4[C@@](C)(CCC[C@@]4(C)C(=O)O[C@@H]4O[C@H](CO)[C@@H](O)[C@H](O)[C@H]4O)[C@@H]2CC[C@]1(O[C@@H]1O[C@H](CO)[C@@H](O)[C@H](O[C@@H]2O[C@H](CO)[C@@H](O)[C@H](O)[C@H]2O)[C@H]1O[C@@H]1O[C@H](CO)[C@@H](O)[C@H](O)[C@H]1O)C3`, the Potency entry in [1], in test [2], in [3], in test [4], in [5] and in test [6] was “inactive” throughout. In addition, the Potency entry in test [13], in [7], in [8], in test [14], in test [9] and in [15] was “inactive” each time. Besides, the Potency result in test [16], in test [10], in [17], in [11], in [18] and in [19] was “inactive” throughout. Also, in [12], the Potency result was “inactive”.

On to `CC1(C)S[C@@H]2[C@H](NC(=O)C(c3ccccc3)S(=O)(=O)O)C(=O)N2[C@H]1C(=O)O` (some centres not stated), for which the Potency entry in test [1], in [2], in test [3], in test [20], in test [4] and in test [6] was “inactive” each time. For the same compound, the Potency result in test [13], in test [8], in test [9], in [10], in test [11] and in [18] was “inactive” in each case. Moreover, the Potency result in test [19] and in test [12] was “inactive” in each case.

On to `CC(C)COCC(CN(Cc1ccccc1)c1ccccc1)N1CCCC1` (configuration not stated), for which the Potency result in [1], in test [2], in test [20], in test [15] and in [17] was “inactive” throughout. Moreover, the Potency was 26.6 µM (active) in test [4], 26.6 µM (active) in [6], 21.1 µM (active) in [8] and 33.5 µM (active) in test [10].

In the case of `O=C(CCc1ccc(O)cc1)c1c(O)cc(O)cc1O`, the Potency entry in [1], in [2], in test [3], in test [13], in test [8] and in test [14] was “inactive” in each case. Further, the Potency result in test [9], in test [15], in test [16], in test [10], in test [17] and in [11] was “inactive” in each case. The Potency entry in test [19] and in test [12] was “inactive” in each case. Further, the Potency in [5] is 31.3 µM (active).

For `C=C(C)C(=O)OCCCCCCCCCCCCC`, the Potency entry in test [1], in [2], in test [20], in test [4], in [5] and in test [6] was “inactive” each time. Further, the Potency entry in [7], in test [8], in test [14], in test [15], in test [10] and in test [11] was “inactive” in each case. In addition, the Potency result in test [12] is “inactive”.

These data come from PubChem BioAssay (Tox21).
